According to PubChem BioAssay AID1159580 (chemical genetic matrix, 2015):
Several values for one entry are separate records, joined by “and”; a condition that tells them apart may be missing. Identical values can stand only once. Hit rate of the full screen: of about 5,500 compounds, about 2,000 (36%) were called active. About 18% were inconclusive and are not listed. Rule as the data show it: active = normalized growth mostly below about 0.91 (no sharp cut-off); inconclusive = no clear call, values can overlap the other calls; inactive = mostly above about 0.92. This is one part of the list.

Experiment: chemical genetic growth profiling, strain panel (AID 1159580);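 also: tested at 20 µM; growth read once vehicle control cultures reached saturation at 30 °C; 1 = growth at the plate median or of vehicle wells; lower values mean less growth of the strain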
Conditions: S. cerevisiae deletion strains, growth OD

Measured: normalized growth

CC(=O)N1CCN(c2ccc(OCC3CO[C@](Cn4ccnc4)(c4ccc(Cl)cc4Cl)O3)cc2)CC1 (stereo partly drawn)
inactive: locus YIL125W, strain kgd1, hits give low values 0.964
active: locus YAL021C, strain ccr4, hits give low values 0.196 | locus YAL026C, strain drs2, hits give low values 0.0754 | locus YAL030W, strain snc1, hits give low values 0.0875 | locus YBL061C, strain skt5, hits give low values 0.0954 | locus YBR009C, strain hhf1, hits give low values 0.0917 | locus YBR021W, strain FUR4, hits give low values 0.163 | locus YBR023C, strain chs3, hits give low values 0.0942 | locus YBR171W, strain sec66, hits give low values 0.162 | locus YBR229C, strain ROT2, hits give low values 0.124 | locus YBR231C, strain swc5, hits give low values 0.0937 | locus YBR279W, strain paf1, hits give low values 0.0988 | locus YCL011C, strain gbp2, hits give low values 0.0885 | locus YCL016C, strain dcc1, hits give low values 0.102 | locus YCL029C, strain bik1, hits give low values 0.087 | locus YCL061C, strain MRC1, hits give low values 0.0977 | locus YCL069W, strain vba3, hits give low values 0.0793 | locus YCR088W, strain abp1, hits give low values 0.111 | locus YDL005C, strain med2, hits give low values 0.327 | locus YDL035C, strain GPR1, hits give low values 0.0672 | locus YDL040C, strain nat1, hits give low values 0.113 | locus YDL074C, strain BRE1, hits give low values 0.157 | locus YDL101C, strain DUN1, hits give low values 0.086 | locus YDL134C, strain PPH21, hits give low values 0.0637 | locus YDL185W, strain tfp1, hits give low values 0.542 | locus YDL192W, strain arf1, hits give low values 0.156 | locus YDR001C, strain nth1, hits give low values 0.105 | locus YDR069C, strain doa4, hits give low values 0.228 | locus YDR101C, strain arx1, hits give low values 0.101 | locus YDR137W, strain rgp1, hits give low values 0.449 | locus YDR150W, strain NUM1, hits give low values 0.0966 | locus YDR159W, strain sac3, hits give low values 0.135 | locus YDR162C, strain NBP2, hits give low values 0.0614 | locus YDR195W, strain ref2 0.254 | locus YDR297W, strain sur2, hits give low values 0.1 | locus YDR318W, strain mcm21, hits give low values 0.0866 | locus YDR334W, strain swr1, hits give low values 0.0914 | locus YDR335W, strain msn5, hits give low values 0.101 | locus YDR388W, hits give low values 0.0742 | locus YDR392W, strain spt3, hits give low values 0.106 | locus YDR502C, strain sam2, hits give low values 0.0927 | locus YEL003W, strain gim4, hits give low values 0.0768 | locus YEL037C, strain rad23, hits give low values 0.129 | locus YEL061C, strain CIN8 (second series), hits give low values 0.084 | locus YEL061C, strain CIN8, hits give low values 0.0807 | locus YER015W, strain faa2, hits give low values 0.0977 | locus YER016W, strain bim1, hits give low values 0.0966 | locus YER110C, hits give low values 0.129 | locus YER111C, strain swi4, hits give low values 0.123 | locus YER155C, strain BEM2 (second series), hits give low values 0.329 | locus YER155C, strain BEM2, hits give low values 0.0986 | locus YER167W, strain BCK2, hits give low values 0.064 | locus YFR010W, strain ubp6, hits give low values 0.302 | locus YGL078C, strain dbp3, hits give low values 0.908 | locus YGL086W, strain mad1, hits give low values 0.0803 | locus YGL167C, strain pmr1, hits give low values 0.191 | locus YGL173C, strain kem1, hits give low values 0.226 | locus YGL227W, strain vid30, hits give low values 0.0914 | locus YGL240W, strain doc1, hits give low values 0.166 | locus YGL248W, strain PDE1, hits give low values 0.0653 | locus YGL253W, strain hxk2, hits give low values 0.0717 | locus YGR078C, strain PAC10, hits give low values 0.0678 | locus YGR135W, strain pre9, hits give low values 0.0918 | locus YGR229C, strain SMI1, hits give low values 0.0729 | locus YGR252W, strain gcn5, hits give low values 0.213 | locus YHR013C, strain ard1, hits give low values 0.139 | locus YHR027C, strain rpn1, hits give low values 0.174 | locus YHR030C, strain SLT2, hits give low values 0.0646 and 0.118 | locus YHR079C, strain IRE1 (second series), hits give low values 0.0993 | locus YHR079C, strain IRE1, hits give low values 0.155 | locus YHR094C, strain hxt1, hits give low values 0.0943 | locus YHR129C, strain ARP1, hits give low values 0.0814 | locus YHR142W, strain chs7, hits give low values 0.0981 | locus YHR200W, strain rpn10, hits give low values 0.133 | locus YIL066C, strain RNR3, hits give low values 0.0659 | locus YIL073C, strain SPO22, hits give low values 0.202 | locus YIR030C, strain dcg1, hits give low values 0.0973 | locus YJL092W, strain hpr5, hits give low values 0.093 | locus YJL095W, strain BCK1 (second series), hits give low values 0.0703 | locus YJL095W, strain BCK1, hits give low values 0.0666 and 0.127 | locus YJL115W, strain asf1, hits give low values 0.113 | locus YJL129C, strain trk1, hits give low values 0.117 | locus YJL134W, strain LCB3, hits give low values 0.0818 | locus YJL154C, strain vps35, hits give low values 0.123 | locus YJL164C, strain tpk1, hits give low values 0.0872 | locus YJL166W, strain qcr8, hits give low values 0.0816 | locus YJL168C, strain set2, hits give low values 0.0995 | locus YJL187C, strain SWE1 (second series), hits give low values 0.0726
